An excerpt weighted towards active compounds, which were near 1.4% of everything screened.
BRCA1 expr act = increases BRCA1 expression. Potency, µM (series often up to 46.1 µM), actives largely listed as activators. MCF7-BRCA1-FFLuc reporter, luminescence, 48 h; response scale: scaled: vehicle 0%, 10 µM genistein 100%. actives 1.1% (n = 380,000). AID 624202; note: nearly all actives have a fitted effect of over 80% in size
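Activators of BRCA1 expression were detected as increased firefly luciferase luminescence in engineered MCF7 cells after 48 h compound incubation. Signals were scaled to genistein 10 microM as full activation.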
IL2 activator = activates IL-2 in a cell-based reporter assay; activation, % (series mostly up to about 46 µM); AID 652025; IL-2 activation reporter assay, cell-based qHTS; stimulated with anti-CD3/CD4/CD28 beads; in transgenic mouse T cells; actives 0.065% (n = 360,000); in the data active = activation above about 50%; inconclusive = mostly about 30% to 49%
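Unstimulated transgenic mouse T cells preincubated 60 min with compound, then stimulated with anti-CD3/anti-CD4-coated beads plus anti-CD28 for 18 h at 37 degrees C. IL-2 response read as EGFP and DsRed fluorescence by plate cytometry.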
p53 reactivation = restores transcriptional activity of mutant p53. H1299 p53-A138V BP100-luciferase reporter, luminescence, 24 h. Potency, µM (highest dose often 92.2 µM), most hits filed as activators. actives 0.063% (n = 320,000). AID 504706; note: nearly all actives have a fitted effect of over 45% in size
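p53-null H1299 cells stably carrying temperature-sensitive p53-A138V and a BP100-luciferase reporter were pinned with compounds (4-point, 1:5 series) and held 24 hrs at 37 deg C. Luminescence was read 10 min after detection reagent.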
TCR activator = T cell receptor activation. 330,000 tested, under 10 active. primary human leukocytes, anti-CD3, IL-2 HTRF, 48 h. Potency, µM (series often up to 9.22 µM), actives largely listed as activators
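48 hr co-incubation of compounds, a-CD3 beads and primary human leukocytes; IL-2 quantified homogeneously by HTRF with anti-IL-2 K and d2 conjugates.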
uPA generation = inhibitors of cell surface uPA generation; cell surface uPA generation assay, qHTS; actives 0.31% (n = 330,000); AID 540303; Potency, µM (series often up to 38.3 µM), most hits filed as inhibitors; active = well fitted inhibition curve with a large enough effect; inconclusive = small, poorly fitted or top-dose-only effect; inactive = no such curve, though single readings can be large or run the other way; tested in mouse RAW 264.7 cells; note: nearly all actives have a fitted effect of over 55% in size
Each line names hits and unclear results; the compound was inactive in the other large screens. Unless noted, calls come from the whole dose curve; as a rule, active = well fitted curve in the direction sought with a large enough effect; inconclusive = small, poorly fitted or top-dose-only effect, or another doubt; inactive = no such curve, though single readings can be large; an effect the other way counts as inactive or inconclusive.

CCCOc1ncnc2c1[nH]c1ccc(OC)cc12	BRCA1 expr act inconclusive, uPA generation 4.5µM
CC(C)(C)c1ccc(C(=O)NCCc2ccccc2)cc1	p53 reactivation inconclusive, uPA generation inconclusive
COC(=O)c1ccccc1NC(=O)Cn1c(=O)n(CCCC(=O)NCCc2ccc(OC)c(OC)c2)c(=O)c2ccccc21	none (no result: IL2 activator, p53 reactivation, TCR activator, uPA generation)
CCOC(=O)c1cnn(-c2ncnc3c2oc2ccccc23)c1N	BRCA1 expr act 3.2µM, p53 reactivation inconclusive
CCOc1ccc(C(=O)Nc2cccc(-c3ccc(N4CCOCC4)nn3)c2)cc1OCC	BRCA1 expr act 11.2µM
COCc1cc(S(=O)c2ccc(Cl)cc2)nc(C)n1 (centres undefined)	uPA generation 5.01µM
O=C(Cn1cc(SCc2cccc(Cl)c2)c2ccccc21)N1CCOCC1	BRCA1 expr act inconclusive, p53 reactivation 28.2µM
CCOc1cc(CNC(=O)c2ccc3nc(C(C)C)oc3c2)cc(OCC)c1OCC	none (no result: IL2 activator, p53 reactivation, TCR activator, uPA generation)
O=C(O)CSC1=NS(=O)(=O)c2ccccc21	none (no result: IL2 activator, p53 reactivation, TCR activator, uPA generation)
O=C1c2ccccc2NC2(CCCCC2)N1c1ccc(O)cc1	BRCA1 expr act 11.2µM
COc1ccccc1-c1noc(-c2ccc(N3CCOCC3)c([N+](=O)[O-])c2)n1	none (no result: IL2 activator, p53 reactivation, TCR activator, uPA generation)
C/C(N)=C(/C#N)C(=O)COC(=O)c1cc(C)n(-c2ccc(F)cc2)c1C	BRCA1 expr act 8.91µM, p53 reactivation inconclusive
O=C(NNc1ccccc1)c1sc2ccccc2c1Cl	none (no result: IL2 activator, p53 reactivation, TCR activator, uPA generation)
CC(C)c1cccc(C(C)C)c1NS(=O)(=O)c1cccs1	none (no result: IL2 activator, p53 reactivation, TCR activator, uPA generation)
COc1ccc(-c2nc3ccccn3c2Nc2ccccc2C)cc1	none (no result: IL2 activator, p53 reactivation, TCR activator, uPA generation)
CCc1ccc(NCc2cc3cc4c(cc3n(CC(=O)Nc3ccccc3Cl)c2=O)OCO4)cc1	none (no result: IL2 activator, p53 reactivation, TCR activator, uPA generation)
Nc1c(C(=O)Nc2ccc3c(c2)OCCO3)nnn1Cc1ccccc1Cl	BRCA1 expr act inconclusive, p53 reactivation inconclusive
COC(=O)c1cn(CC(=O)NCc2ccco2)c2ccccc12	none
CCC(=O)Nc1cccc(-c2ccc(N3CCCCC3)nn2)c1	BRCA1 expr act inconclusive, p53 reactivation inconclusive, uPA generation 0.891µM
COc1ccc(CNC(=O)Cn2c(SCC(=O)N(C)c3ccccc3)nc3ccccc32)cc1	none (no result: IL2 activator, p53 reactivation, TCR activator, uPA generation)
COc1ccc(/C=C/C(=O)c2c(O)cc(C)oc2=O)c(OC)c1	BRCA1 expr act inconclusive, IL2 activator 172.1, p53 reactivation inconclusive
O=C(NC1CCCCC1)c1ccc(-c2ccccc2)cc1	BRCA1 expr act 2.24µM (no result: p53 reactivation)
CC1CCN(S(=O)(=O)c2ccc3c(ccc(=O)n3CC(=O)Nc3ccc(C(C)C)cc3)c2)CC1	none (no result: IL2 activator, p53 reactivation, TCR activator, uPA generation)
Cc1cccc(-c2nc(C#N)c(NC3CCCCC3)o2)c1	BRCA1 expr act 3.16µM
CC(C)c1ccc(NC(=O)C2CCN(S(=O)(=O)c3cccc4nsnc34)CC2)cc1	none (no result: IL2 activator, p53 reactivation, TCR activator, uPA generation)
CC(=O)c1cccc(Nc2cc(C)nc3nc(-c4ccccc4C)nn23)c1	none (no result: IL2 activator, p53 reactivation, TCR activator, uPA generation)
CCCN(C(=O)Cn1ncc2c1-c1ccccc1OC2)c1cccc(C)c1	none (no result: IL2 activator, p53 reactivation, TCR activator, uPA generation)
Cc1ccc(NC(=O)Nc2cccc(F)c2)nc1	BRCA1 expr act 3.16µM
CC(=O)Nc1cnc(-c2cc(C)c(O)c(C)c2)cn1	BRCA1 expr act 8.9µM (no result: p53 reactivation, TCR activator, uPA generation)
Cc1ccc(Sc2cnc3ccccc3n2)cc1	BRCA1 expr act 7.1µM, p53 reactivation inconclusive
Oc1oc(-c2ccccc2)nc1C=NCc1ccccc1	BRCA1 expr act 10µM
N#C/C(=C1/CCCCCN1)c1nc2ccccc2[nH]1	p53 reactivation inconclusive
N/C(=N\OC(=O)COc1ccc2ccccc2c1Br)c1cccnc1	none (no result: BRCA1 expr act, IL2 activator, TCR activator, uPA generation)
COc1cc2nc(N3CCOCC3)nc(NC3CCN(C)CC3)c2cc1OC	none (no result: IL2 activator, p53 reactivation, TCR activator, uPA generation)
COc1ccc(C(=O)Nc2nc3ccc(S(C)(=O)=O)cc3s2)cc1	none
Nc1ncnc2c1nc(Sc1ccc(Cl)cc1)n2[C@H]1OC2COP(=O)(O)O[C@H]2[C@@H]1O (some centres undefined)	none (no result: IL2 activator, p53 reactivation, TCR activator, uPA generation)
CC(C)c1ccc(NC(=O)C2CCCN(S(=O)(=O)c3cccc4nsnc34)C2)cc1 (centres undefined)	none (no result: IL2 activator, p53 reactivation, TCR activator, uPA generation)
CCOC(=O)C1CCN(c2ncnc3c2oc2ccccc23)CC1	p53 reactivation inconclusive
CC1CCN(c2ccc(NC(=O)c3ccc([N+](=O)[O-])o3)cc2)CC1	uPA generation 3.2µM
O=C(CCOc1ccccc1)Nc1ccc(Br)cc1	BRCA1 expr act 7.94µM (no result: p53 reactivation, TCR activator)
O=C(O)c1ccc2oc(SCC(=O)N3CCCCC3)nc2c1	BRCA1 expr act 7.08µM
COc1ccc(C(=O)Nc2nc3ccc(OC)cc3s2)cc1	BRCA1 expr act 2.24µM, uPA generation inconclusive
Cc1ccccc1/C=C1\CCCc2ccccc2C1=O	BRCA1 expr act 7.1µM, p53 reactivation inconclusive
CC1=CC(=O)C(C(C)C)=C/C1=N/OS(=O)(=O)c1ccccc1	uPA generation 3.98µM
COc1ccccc1C=NNc1ccc([N+](=O)[O-])cn1	IL2 activator 72.8 (no result: p53 reactivation)
COc1cc(C2NC(=O)N(C)C3=C2C(=O)N(c2ccccc2)C3)ccc1O (centres undefined)	none (no result: IL2 activator, p53 reactivation, TCR activator, uPA generation)
Cc1ccccc1C(=O)N=c1sccn1C	BRCA1 expr act inconclusive
COCCCNC(=O)C1CCN(C(=O)c2oc3cc4sc(N(C)C)nc4cc3c2C)CC1	BRCA1 expr act 11µM, p53 reactivation inconclusive
COc1cccc(-n2c(=O)c3sc4ccccc4c3n(CC(=O)Nc3ccccc3OC)c2=O)c1	none (no result: IL2 activator, p53 reactivation, TCR activator, uPA generation)
NS(=O)(=O)c1ccc(CCNC(=O)c2ccc(Br)s2)cc1	none
Cc1c([N+](=O)[O-])cnc(Sc2ccccc2)c1[N+](=O)[O-]	uPA generation 8.91µM (no result: p53 reactivation)
Cc1[nH]c2ccccc2c1C(=O)C(=O)Nc1ccc2c(c1)OCCO2	BRCA1 expr act 10µM
O=C(NCCn1cc(SCc2ccc(F)cc2)c2ccccc21)c1c(F)cccc1F	uPA generation 10µM
c1ccc(-c2ccc(-c3ccccn3)s2)nc1	p53 reactivation inconclusive
CCC(=O)Nc1cccc(-c2ccc(N3CCN(C)CC3)nn2)c1	BRCA1 expr act inconclusive, p53 reactivation inconclusive, uPA generation inconclusive
COc1ccccc1N1CCN(/N=C/C(Cl)=C/c2ccccc2)CC1	BRCA1 expr act 3.98µM
COc1ccc(OC)c(CNC(=O)C2CCN(c3nc4ccccc4nc3C(F)(F)F)CC2)c1	none (no result: IL2 activator, p53 reactivation, TCR activator, uPA generation)
Cc1cc(C)c2c(CN(C)Cc3ccccc3)cc(=O)oc2c1	BRCA1 expr act 13µM (no result: p53 reactivation, TCR activator, uPA generation)
CCn1cnc2cc(NC(=O)c3ccc(C)cc3)ccc21	BRCA1 expr act 4.47µM, uPA generation inconclusive
Cc1ccc(/C=C/C(=O)Nc2ccncc2)o1	none
CCCOc1ccc(-c2nnc(N)s2)cc1	BRCA1 expr act 4.47µM, p53 reactivation inconclusive

Screening results from PubChem BioAssay.
